The list is not random: actives were taken first. Their share in the collection is about 2.1%.
Rce1 inhib = yeast Rce1p protease inhibitors, primary screen, biochemical, fluorescence, cell-free homogeneous; CAAX prenyl protease 2 (Saccharomyces cerevisiae (strain ATCC 204508 / S288c)), Q03530; 290,000 tested, 0.27% active; AID 2563, 2010; calls only; yeast membranes, quenched prenylated peptide cleavage fluorescence;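 active = fall in fluorescence gain of 50% or more versus controls, with final raw signal at or below 3038400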;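 note: plate controls were neutral control wells for no effect and wells lacking membranes for full effect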
Target sequence (Q03530 whole entry, looked up): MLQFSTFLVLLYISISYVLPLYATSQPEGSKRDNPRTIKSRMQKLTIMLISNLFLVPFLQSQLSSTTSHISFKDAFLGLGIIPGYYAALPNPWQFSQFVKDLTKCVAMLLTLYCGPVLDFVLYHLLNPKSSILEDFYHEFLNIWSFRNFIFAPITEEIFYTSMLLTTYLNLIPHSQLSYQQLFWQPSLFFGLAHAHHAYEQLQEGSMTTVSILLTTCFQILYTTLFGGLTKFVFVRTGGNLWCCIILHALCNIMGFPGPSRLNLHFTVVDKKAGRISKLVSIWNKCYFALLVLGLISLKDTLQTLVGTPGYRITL
PLCg1 inh = PLC-gamma1 enzyme inhibitors, primary screen, biochemical, fluorescence, purified enzyme | 1-phosphatidylinositol 4,5-bisphosphate phosphodiesterase gamma-1 (Homo sapiens), P19174 | fluorogenic substrate | inhibition, % at 12.2 µM | 370,000 tested, 0.84% active | AID 720700, 2013; in the data active = inhibition above about 9.5%
ADAM17 inh = ADAM17 inhibitors, primary screen, biochemical, QFRET; Disintegrin and metalloproteinase domain-containing protein 17 (Homo sapiens), P78536; 370,000 tested, 0.83% active; inhibition, % at 6.95 µM; recombinant ADAM17, EDANS/DABCYL FRET peptide cleavage;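 active = inhibition above the mean of compounds lying between control limits plus 3 SD, set per campaign, cut at about 8.5% in these data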;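 note: 0% = DMSO-only wells as the low control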
PLC-beta3 inh = human PLC-beta3 inhibitors, primary screen, biochemical, fluorescence; inhibition, % at 12.2 µM; 1-phosphatidylinositol 4,5-bisphosphate phosphodiesterase beta-3 (Homo sapiens), Q01970; Purified PLC-beta3, fluorogenic substrate; 370,000 tested, 0.18% active; in the data active = inhibition above about 11%;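 note: 0% = median of compound wells on plate and 100% = full blocker control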
ADAM10 inh = human ADAM10 inhibitors, primary screen, biochemical, QFRET, HTS; Disintegrin and metalloproteinase domain-containing protein 10 (Homo sapiens), O14672; recombinant ADAM10, EDANS/DABCYL FRET peptide cleavage, 3 h; inhibition, % at 7 µM; 370,000 tested, 0.62% active; AID 720582, 2013;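 active = inhibition above a per-campaign cutoff equal to the mean of compounds falling between control-based bounds plus 3 SD, cut at about 20% in these data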;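 note: 0% = DMSO wells while the 100% control is not disclosed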
ADAM10 confirm = human ADAM10 inhibitors, confirmation, biochemical, QFRET, triplicate; shares compounds with ADAM10 inh; ADAM10 QFRET peptide cleavage, EDANS fluorescence; inhibition, % at 6.95 µM; 2,100 tested, 1% active; AID 743208, 2013;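 active = inhibition above about 20% chosen separately for each screening run, limit read from the data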;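 note: 0% = DMSO wells and 100% = marimastat wells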
ADAM17 counter = ADAM17 inhibitors, counter-screen for ADAM10 exosite inhibitor project, biochemical, QFRET, high throughput. shares compounds with ADAM10 inh. ADAM17 QFRET peptide cleavage, EDANS fluorescence. inhibition, % at 6.95 µM. 2,100 tested, 0.5% active;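 active = mean triplicate inhibition above the solvent-only control wells' mean plus 3 SD, cut at about 12% in these data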;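 note: 0% = DMSO wells and 100% = marimastat wells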
ADAM10 counter = ADAM10 inhibitors, counter-screen for ADAM17 exosite inhibitor project, biochemical, FRET, human ADAM10; 2,900 tested, 47% active; shares compounds with ADAM17 inh; recombinant ADAM10, EDANS/DABCYL FRET peptide cleavage, 3 h; inhibition, % at 6.95 µM;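 active = mean inhibition over the triplicate runs exceeds the activity threshold set in the earlier primary screen, cut at about 20% in these data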;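 note: 0% = DMSO wells and 100% = marimastat wells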
ADAM17 confirm = ADAM17 inhibitors, hit retest, confirmation, biochemical, QFRET peptide cleavage; shares compounds with ADAM17 inh; recombinant ADAM17, EDANS/DABCYL QFRET peptide cleavage; inhibition, % at 6.95 µM; 2,900 tested, 65% active; AID 743257, 2014;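 active = mean inhibition across replicates above the hit cutoff set in the primary screen, cut at about 8.5% in these data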;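 note: 0% = DMSO wells and 100% = marimastat wells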
Numbers without * were called inactive; i = inactive; nt = not tested or not shown.

SMILES | Rce1 inhib | PLCg1 inh | ADAM17 inh | PLC-beta3 inh | ADAM10 inh | ADAM10 confirm | ADAM17 counter | ADAM10 counter | ADAM17 confirm
Cc1ccc(S(=O)(=O)N(CCCO)CC(O)CON=C2c3ccccc3-c3ccccc32)cc1 (configuration not stated) | i | -13.5 | 18.8* | -22.3 | 34.6* | 6.9 | 2.9 | 19.4 | 12.0*
COc1ccc(NC(=O)CCOc2cc(C)ccc2C)cc1S(=O)(=O)N1CCCCC1 | nt | 6.9 | 12.3* | 4.7 | 24.2* | 1.7 | 0.7 | 8.9 | 9.2*
O=C(NC(CO)(CO)CO)c1coc(=O)c(Br)c1 | i | -35.7 | -58.5 | -44.6 | -242.1 | nt | nt | nt | nt
O=C(COc1ccc2ccc(=O)oc2c1)N1CCc2ccccc21 | i | -5.5 | -4.3 | -10.4 | -24.0 | nt | nt | nt | nt
O=C(Cc1ccccc1Cl)Nc1ccc(S(=O)(=O)Nc2nccs2)cc1 | i | 0.5 | -3.7 | -8.1 | 3.2 | nt | nt | nt | nt
O=C(Nc1ccccc1)C1=C[C@@H](c2ccc(C(F)(F)F)cc2)C[C@@H](OCc2ccc(CO)cc2)O1 | i | 6.7 | 11.2* | 3.1 | 26.8* | 7.4 | 2.8 | 12.6 | 10.3*
OC1(c2cccc(C(F)(F)F)c2)CCN(CCN2CCCCC2)CC1 | i | 5.0 | -0.1 | -1.4 | 5.6 | nt | nt | nt | nt
Cc1cc(C)cc(NS(=O)(=O)c2ccc(NC(=S)NC(=O)c3ccc(Br)o3)cc2)c1 | i | 6.3 | 10.6* | -4.7 | 20.5* | 10.4 | 4.0 | 29.1* | 13.9*
Cc1ccc(C2=CC(=O)C[C@H](c3ccc(F)cc3)C2)cc1 | nt | 7.0 | 12.4* | -2.4 | 27.9* | 1.6 | 0.8 | 22.2* | 17.2*
CC(=O)n1cc([C@@H]2C=C(C(=O)Nc3ccccc3)O[C@H](OCc3ccc(CO)cc3)C2)c2ccccc21 | i | -9.6 | 8.9* | -7.4 | 31.0* | 7.2 | 2.6 | 12.5 | 13.6*
CCN=C1SC(CC(=O)NCc2ccccc2)C(=O)N1CC (configuration not stated) | i | 0.4 | 0.0 | -3.5 | 8.1 | nt | nt | nt | nt
O=C(N/N=C/C1C(c2ccccc2)C1(Cl)Cl)c1cccc(Cl)c1 (configuration not stated) | i | -0.6 | 1.6 | -1.3 | 4.8 | nt | nt | nt | nt
Cn1nc(C(F)(F)F)c(-c2ccc(Br)cc2)c1NC(=O)Nc1ccc(F)cc1F | i | 4.9 | 6.8 | -2.6 | 13.9 | nt | nt | nt | nt
N=c1n(Cc2ccc(Cl)cc2)c2ccccc2n1CC(O)COc1ccccc1 (configuration not stated) | i | 7.5 | -1.6 | 3.6 | -1.1 | nt | nt | nt | nt
Cc1ccc(O)c(-c2cc(-c3ccccc3C)[nH]n2)c1 | i | 0.8 | 9.8* | 2.2 | 24.4* | 8.5 | 2.9 | 26.6* | 12.4*
COc1cc(CNCCNC(=O)c2nonc2N)ccc1OCc1ccc(Cl)cc1 | i | 1.1 | -0.5 | 2.6 | 0.1 | nt | nt | nt | nt
Cc1ccc(NS(=O)(=O)c2ccc(NC(=O)CN(c3cc([N+](=O)[O-])ccc3C)S(C)(=O)=O)cc2)c(C)c1 | i | 1.5 | 10.8* | 3.0 | 21.4* | 4.1 | 1.3 | 54.0* | 27.8*
CCc1nc2ccc(C(=O)Nc3cc(-c4ccccc4)ccc3OC)cn2c1N(C)Cc1nccs1 | nt | -19.5 | 11.0* | -37.1 | 27.3* | 6.4 | 2.0 | 19.7 | 14.7*
COc1ccc(N(CC(O)Cn2c3ccccc3c3ccccc32)S(=O)(=O)c2ccccc2)cc1 (configuration not stated) | i | -12.8 | 13.1* | -15.2 | 31.3* | 191.1* | 41.1* | -2.9 | 12.4*
O=S(=O)(NCCOCC(F)(F)C(F)F)c1ccc2oc3ccccc3c2c1 | i | 5.2 | 9.5* | 1.7 | 28.6* | 1.2 | 0.1 | 31.8* | 21.1*
O=C1C=C(c2ccc(-c3ccccc3)cc2)C[C@@H](c2ccc(F)cc2)C1 | nt | -0.3 | -6.7 | -1.4 | -10.2 | nt | nt | nt | nt
O=C(c1ccccc1)N1CCC2CCN(S(=O)(=O)c3ccccc3)CC21 (configuration not stated) | nt | 5.2 | 0.1 | 8.1 | 0.2 | nt | nt | nt | nt
O=C1OCCN1C(=O)[C@H]1[C@H](c2ccc([N+](=O)[O-])cc2)C(c2ccc(F)cc2)=NN1c1ccc(Br)cc1 | nt | -0.8 | 9.2* | -2.9 | 22.1* | 13.7 | 4.5 | 20.3* | 12.8*
CCOC(=O)C1=CCN(S(C)(=O)=O)C1c1ccc(C)cc1 (configuration not stated) | nt | 0.1 | -2.0 | 1.9 | -8.1 | nt | nt | nt | nt
COc1ccc(C(O)c2nc(-c3cccc(C(C)C)c3)cs2)cc1 (configuration not stated) | nt | 1.1 | 11.3* | 0.0 | 21.2* | 5.5 | 2.2 | 18.2 | 8.7*
SMILES | Rce1 inhib | PLCg1 inh | ADAM17 inh | PLC-beta3 inh | ADAM10 inh | ADAM10 confirm | ADAM17 counter | ADAM10 counter | ADAM17 confirm
Cc1ccc(NC(=O)c2cccc(OCc3c(C)noc3C)c2)cc1S(=O)(=O)Nc1ccccc1Cl | i | 0.8 | 10.2* | -2.5 | 21.8* | 9.5 | 3.4 | 33.7* | 16.3*
COc1ccc(CCNC(=O)COC(=O)C2CC2)cc1OC | nt | 2.4 | 6.5 | 5.0 | 4.7 | nt | nt | nt | nt
CC(C)(C)OC(=O)NCCCCCNC(=O)c1[nH]cnc1C(=O)Nc1ccc(Cl)cc1 | nt | 0.6 | 13.7* | 4.7 | 30.6* | 5.4 | 1.6 | 39.1* | 21.8*
Nc1ccn([C@H]2CS[C@@H](CO)O2)c(=O)n1 | nt | -1.6 | -5.0 | 0.4 | -6.1 | nt | nt | nt | nt
CC1CC(C)CN(S(=O)(=O)N2CCC(C(=O)NCCc3ccccc3)CC2)C1 (configuration not stated) | i | -0.1 | -3.9 | -10.5 | 9.0 | nt | nt | nt | nt
COCCOC(=O)c1c(C)n(C)c2ccc(OC(=O)c3c(OC)cccc3OC)cc12 | i | 1.7 | 10.2* | -4.5 | 20.7* | 5.5 | 1.4 | 13.0 | 9.1*
CC1(NC(=O)/C=C/c2nc3ccccc3s2)CCS(=O)(=O)C1 (configuration not stated) | nt | -34.9 | -20.1 | -42.4 | -81.0 | nt | nt | nt | nt
Cc1noc(C)c1COc1ccc(C(=O)OCC(=O)Nc2ccc3ccccc3c2)cc1 | i | -2.9 | 8.8* | -6.4 | 20.5* | 8.7 | 2.7 | 32.9* | 19.2*
